Measured values taken from PMC7862700, “An all-to-all approach to the identification of sequence-specific readers for epigenetic DNA modifications on cytosine”.

Tests used:
Test in all cases: DAPPL (digital affinity profiling via proximity ligation, sequencing); 10 mM Tris-HCl pH 7.5, 50 mM NaCl, 1 mM DTT, 4% glycerol, room temperature, 30 min; GST-TFs on glutathione beads, 16-mer random dsDNA library, 0.1% formaldehyde crosslink after washing; high values mean tight binding
FLI1 = biological target: T1, FLI1 (Homo sapiens, UniProt Q01543 1-452); conditions: protein: recombinant; tags: N-terminal GST; dsDNA, one strand shown
T1 sequence: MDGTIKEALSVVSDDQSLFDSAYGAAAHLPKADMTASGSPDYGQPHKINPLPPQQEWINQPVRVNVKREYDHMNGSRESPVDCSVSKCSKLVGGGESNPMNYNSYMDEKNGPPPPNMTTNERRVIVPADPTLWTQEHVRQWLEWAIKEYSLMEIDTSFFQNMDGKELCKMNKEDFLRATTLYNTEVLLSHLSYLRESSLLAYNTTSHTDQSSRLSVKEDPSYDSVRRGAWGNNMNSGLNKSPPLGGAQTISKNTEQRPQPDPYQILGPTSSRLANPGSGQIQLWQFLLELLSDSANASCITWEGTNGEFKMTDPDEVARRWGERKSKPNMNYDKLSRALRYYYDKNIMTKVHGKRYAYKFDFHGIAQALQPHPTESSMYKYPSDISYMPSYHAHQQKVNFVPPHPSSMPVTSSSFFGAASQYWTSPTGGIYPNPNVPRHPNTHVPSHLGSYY
How it was run: (§1)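 In yeast, human transcription factors were expressed with a GST fusion, then pulled down on glutathione beads and given DNA barcodes. Pooled with a tag-only sample, they were exposed to 200 nmole of a 16-mer random double-stranded DNA library (Tris/NaCl/DTT/glycerol buffer, room temperature, 30 min), washed, crosslinked with 0.1% formaldehyde, proximity-ligated using BsaI/T4 ligase for 1 h at 37 °C, PCR-amplified and read on an Illumina NextSeq500. Each hexamer's frequency of reads for a factor, divided by the matching frequency for the tag-only sample, gives the binding signal.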

ELK1 = biological target: T2, ELK1 (Homo sapiens, UniProt P19419 1-428); conditions: protein: recombinant; tags: N-terminal GST; dsDNA, one strand shown
T2 sequence: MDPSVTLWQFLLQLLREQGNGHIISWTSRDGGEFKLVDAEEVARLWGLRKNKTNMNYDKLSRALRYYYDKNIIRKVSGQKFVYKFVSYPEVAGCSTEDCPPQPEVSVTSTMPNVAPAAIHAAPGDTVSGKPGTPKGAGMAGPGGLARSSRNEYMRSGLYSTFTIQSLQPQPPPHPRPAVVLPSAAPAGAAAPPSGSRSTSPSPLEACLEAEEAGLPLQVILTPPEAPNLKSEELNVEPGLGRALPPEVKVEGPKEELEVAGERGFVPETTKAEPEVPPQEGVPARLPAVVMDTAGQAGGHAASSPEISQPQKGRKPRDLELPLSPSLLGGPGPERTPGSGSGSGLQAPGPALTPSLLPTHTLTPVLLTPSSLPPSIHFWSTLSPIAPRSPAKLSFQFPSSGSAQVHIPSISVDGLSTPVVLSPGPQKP
How it was run: as §1

GABPA = biological target: T3, GABPA (Homo sapiens, UniProt Q06546 1-454); conditions: protein: recombinant; tags: N-terminal GST; dsDNA, one strand shown
T3 sequence: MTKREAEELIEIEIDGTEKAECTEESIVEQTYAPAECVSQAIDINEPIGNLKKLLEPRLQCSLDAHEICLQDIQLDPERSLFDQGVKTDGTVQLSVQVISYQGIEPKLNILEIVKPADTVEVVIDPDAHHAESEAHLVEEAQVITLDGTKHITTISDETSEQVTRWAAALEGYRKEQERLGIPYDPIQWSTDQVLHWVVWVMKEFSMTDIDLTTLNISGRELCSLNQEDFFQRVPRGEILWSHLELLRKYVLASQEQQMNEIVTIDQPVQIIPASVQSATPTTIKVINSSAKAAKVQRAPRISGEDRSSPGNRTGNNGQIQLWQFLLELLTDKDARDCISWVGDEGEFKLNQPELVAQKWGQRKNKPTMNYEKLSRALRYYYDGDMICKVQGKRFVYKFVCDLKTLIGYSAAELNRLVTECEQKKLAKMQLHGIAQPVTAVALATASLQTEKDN
How it was run: as §1

ERG = biological target: T4, ERG (Homo sapiens, UniProt P11308 1-479); conditions: protein: recombinant; tags: N-terminal GST; dsDNA, one strand shown
T4 sequence: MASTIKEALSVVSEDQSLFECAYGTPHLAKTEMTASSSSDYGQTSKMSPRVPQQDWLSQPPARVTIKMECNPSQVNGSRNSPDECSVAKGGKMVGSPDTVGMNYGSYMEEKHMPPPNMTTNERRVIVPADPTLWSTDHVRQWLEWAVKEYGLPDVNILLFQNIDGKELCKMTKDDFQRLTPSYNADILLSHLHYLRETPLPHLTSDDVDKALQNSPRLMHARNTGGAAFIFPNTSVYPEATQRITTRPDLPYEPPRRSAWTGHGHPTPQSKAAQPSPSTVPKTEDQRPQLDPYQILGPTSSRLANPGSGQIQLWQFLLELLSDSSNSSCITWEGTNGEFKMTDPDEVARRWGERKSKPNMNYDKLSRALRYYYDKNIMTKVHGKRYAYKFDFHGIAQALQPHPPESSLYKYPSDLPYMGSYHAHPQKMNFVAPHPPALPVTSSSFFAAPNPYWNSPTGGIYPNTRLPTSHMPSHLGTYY
How it was run: as §1

ELF1 = ELF1 (Homo sapiens, UniProt P32519 1-619); conditions: protein: recombinant; tags: N-terminal GST; dsDNA, one strand shown
How it was run: as §1

EHF = biological target: T5, EHF (Homo sapiens, UniProt Q9NZC4 1-300); conditions: protein: recombinant; tags: N-terminal GST; dsDNA, one strand shown
T5 sequence: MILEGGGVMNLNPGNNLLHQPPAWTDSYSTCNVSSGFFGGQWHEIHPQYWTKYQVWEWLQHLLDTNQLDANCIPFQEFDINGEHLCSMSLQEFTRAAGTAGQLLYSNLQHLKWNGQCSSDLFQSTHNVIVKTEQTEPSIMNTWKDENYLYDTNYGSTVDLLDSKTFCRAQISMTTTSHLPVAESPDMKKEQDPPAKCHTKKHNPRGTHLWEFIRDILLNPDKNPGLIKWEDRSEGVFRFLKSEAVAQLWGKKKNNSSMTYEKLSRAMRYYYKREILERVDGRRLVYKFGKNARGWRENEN
How it was run: as §1

SPI1 = SPI1 (Homo sapiens, UniProt P17947 1-270); conditions: protein: recombinant; tags: N-terminal GST; dsDNA, one strand shown
How it was run: as §1

SPIB = SPIB (Homo sapiens, UniProt Q01892 1-262); conditions: protein: recombinant; tags: N-terminal GST; dsDNA, one strand shown
How it was run: as §1

ELK3 = biological target: T6, ELK3 (Homo sapiens, UniProt P41970 1-407); conditions: protein: recombinant; tags: N-terminal GST; dsDNA, one strand shown
T6 sequence: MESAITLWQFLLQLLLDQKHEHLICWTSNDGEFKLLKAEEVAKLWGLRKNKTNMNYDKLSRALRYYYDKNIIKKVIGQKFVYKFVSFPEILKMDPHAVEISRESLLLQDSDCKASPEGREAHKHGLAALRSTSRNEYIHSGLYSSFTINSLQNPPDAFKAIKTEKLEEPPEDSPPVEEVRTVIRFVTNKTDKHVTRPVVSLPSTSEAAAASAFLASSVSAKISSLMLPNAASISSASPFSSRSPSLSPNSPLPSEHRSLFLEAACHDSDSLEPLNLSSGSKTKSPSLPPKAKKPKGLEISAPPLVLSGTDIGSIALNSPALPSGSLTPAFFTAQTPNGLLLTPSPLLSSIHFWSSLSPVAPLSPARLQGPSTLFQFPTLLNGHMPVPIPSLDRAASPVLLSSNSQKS
How it was run: as §1

FEV = biological target: T7, FEV (Homo sapiens, UniProt Q99581 1-238); conditions: protein: recombinant; tags: N-terminal GST; dsDNA, one strand shown
T7 sequence: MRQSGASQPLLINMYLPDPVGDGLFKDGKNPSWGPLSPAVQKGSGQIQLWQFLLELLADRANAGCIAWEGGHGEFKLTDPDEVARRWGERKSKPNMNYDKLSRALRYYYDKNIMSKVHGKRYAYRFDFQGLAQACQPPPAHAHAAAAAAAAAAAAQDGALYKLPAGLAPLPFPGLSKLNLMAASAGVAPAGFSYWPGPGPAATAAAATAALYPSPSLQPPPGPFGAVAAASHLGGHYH
How it was run: as §1

ETV5 = ETV5 (Homo sapiens, UniProt P41161 1-510); conditions: protein: recombinant; tags: N-terminal GST; dsDNA, one strand shown
How it was run: as §1

HSF1 = HSF1 (Homo sapiens, UniProt Q00613 1-529); conditions: protein: recombinant; tags: N-terminal GST; chain copies: 3; dsDNA, one strand shown
How it was run: as §1

SPIC = biological target: T8, SPIC (Homo sapiens, UniProt Q8N5J4 1-248); conditions: protein: recombinant; tags: N-terminal GST; dsDNA, one strand shown
T8 sequence: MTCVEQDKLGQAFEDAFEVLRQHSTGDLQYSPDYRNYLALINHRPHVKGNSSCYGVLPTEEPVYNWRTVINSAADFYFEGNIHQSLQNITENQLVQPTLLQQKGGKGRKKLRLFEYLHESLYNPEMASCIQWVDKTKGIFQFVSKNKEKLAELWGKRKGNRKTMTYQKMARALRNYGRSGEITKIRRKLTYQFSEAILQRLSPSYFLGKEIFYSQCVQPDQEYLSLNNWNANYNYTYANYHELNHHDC
How it was run: as §1

ELF4 = ELF4 (Homo sapiens, UniProt Q99607 1-663); conditions: protein: recombinant; tags: N-terminal GST; dsDNA, one strand shown
How it was run: as §1

ELK4 = biological target: T9, ELK4 (Homo sapiens, UniProt P28324-2 1-405); conditions: protein: recombinant; tags: N-terminal GST; dsDNA, one strand shown
T9 sequence: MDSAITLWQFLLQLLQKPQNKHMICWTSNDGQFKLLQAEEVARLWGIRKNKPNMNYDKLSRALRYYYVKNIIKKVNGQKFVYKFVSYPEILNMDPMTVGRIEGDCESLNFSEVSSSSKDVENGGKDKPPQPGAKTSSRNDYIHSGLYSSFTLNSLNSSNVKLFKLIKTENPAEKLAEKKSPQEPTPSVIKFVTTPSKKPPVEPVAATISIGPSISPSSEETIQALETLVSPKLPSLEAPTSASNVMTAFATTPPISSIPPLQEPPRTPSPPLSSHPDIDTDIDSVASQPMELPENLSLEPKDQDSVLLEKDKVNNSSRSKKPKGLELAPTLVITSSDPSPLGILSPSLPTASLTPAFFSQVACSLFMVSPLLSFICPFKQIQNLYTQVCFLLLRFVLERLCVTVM
How it was run: as §1

ETV2 = biological target: T10, ETV2 (Homo sapiens, UniProt O00321 1-342); conditions: protein: recombinant; tags: N-terminal GST; dsDNA, one strand shown
T10 sequence: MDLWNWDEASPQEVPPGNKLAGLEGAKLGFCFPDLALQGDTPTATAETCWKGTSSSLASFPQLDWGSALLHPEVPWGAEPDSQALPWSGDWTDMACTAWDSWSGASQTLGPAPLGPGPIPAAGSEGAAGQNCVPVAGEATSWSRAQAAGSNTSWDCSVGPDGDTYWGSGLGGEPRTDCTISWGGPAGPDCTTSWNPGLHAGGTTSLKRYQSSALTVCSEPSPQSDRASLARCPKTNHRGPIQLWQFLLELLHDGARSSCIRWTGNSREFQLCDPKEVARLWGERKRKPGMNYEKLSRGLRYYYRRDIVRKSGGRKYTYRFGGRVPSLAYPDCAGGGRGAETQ
How it was run: as §1

ELF3 = biological target: T11, ELF3 (Homo sapiens, UniProt P78545 1-371); conditions: protein: recombinant; tags: N-terminal GST; dsDNA, one strand shown
T11 sequence: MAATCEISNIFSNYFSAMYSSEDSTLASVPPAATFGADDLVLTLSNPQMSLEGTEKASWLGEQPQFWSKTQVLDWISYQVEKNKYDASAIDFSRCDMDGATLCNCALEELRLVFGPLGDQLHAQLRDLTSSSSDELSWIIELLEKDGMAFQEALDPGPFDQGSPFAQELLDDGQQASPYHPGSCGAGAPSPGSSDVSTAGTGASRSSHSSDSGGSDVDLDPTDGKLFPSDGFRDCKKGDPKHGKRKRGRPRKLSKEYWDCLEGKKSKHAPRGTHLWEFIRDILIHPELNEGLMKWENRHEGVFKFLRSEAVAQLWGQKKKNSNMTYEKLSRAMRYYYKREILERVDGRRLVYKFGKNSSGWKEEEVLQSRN
How it was run: as §1

CRX = CRX (Homo sapiens, UniProt O43186 1-299); conditions: protein: recombinant; tags: N-terminal GST; dsDNA, one strand shown
How it was run: as §1

ETV1 = ETV1 (Homo sapiens, UniProt P50549 1-477); conditions: protein: recombinant; tags: N-terminal GST; dsDNA, one strand shown
How it was run: as §1

Chain of SPIB (Q01892 whole entry): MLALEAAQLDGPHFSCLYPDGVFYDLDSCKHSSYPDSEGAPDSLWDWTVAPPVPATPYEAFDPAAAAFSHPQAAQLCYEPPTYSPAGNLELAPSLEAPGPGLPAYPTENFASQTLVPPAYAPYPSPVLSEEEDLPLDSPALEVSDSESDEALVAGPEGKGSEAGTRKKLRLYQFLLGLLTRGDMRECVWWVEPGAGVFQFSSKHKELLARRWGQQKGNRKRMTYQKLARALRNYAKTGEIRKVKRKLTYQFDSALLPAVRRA
Chain of ETV5 (P41161 whole entry): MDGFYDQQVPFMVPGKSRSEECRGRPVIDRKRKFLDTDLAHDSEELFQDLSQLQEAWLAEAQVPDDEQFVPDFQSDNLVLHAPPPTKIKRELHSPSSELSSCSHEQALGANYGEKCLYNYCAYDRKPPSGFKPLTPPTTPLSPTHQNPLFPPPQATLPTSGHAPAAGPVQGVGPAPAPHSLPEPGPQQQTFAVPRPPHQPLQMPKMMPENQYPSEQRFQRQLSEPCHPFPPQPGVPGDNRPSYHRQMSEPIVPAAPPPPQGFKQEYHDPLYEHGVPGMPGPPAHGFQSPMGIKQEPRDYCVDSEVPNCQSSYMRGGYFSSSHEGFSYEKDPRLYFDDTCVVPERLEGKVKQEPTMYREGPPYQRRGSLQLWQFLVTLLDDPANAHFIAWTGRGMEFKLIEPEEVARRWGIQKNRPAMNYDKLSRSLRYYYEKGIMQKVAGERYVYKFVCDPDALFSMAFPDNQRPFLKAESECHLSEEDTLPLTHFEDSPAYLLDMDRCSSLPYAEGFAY
Chain of ETV1 (P50549 whole entry): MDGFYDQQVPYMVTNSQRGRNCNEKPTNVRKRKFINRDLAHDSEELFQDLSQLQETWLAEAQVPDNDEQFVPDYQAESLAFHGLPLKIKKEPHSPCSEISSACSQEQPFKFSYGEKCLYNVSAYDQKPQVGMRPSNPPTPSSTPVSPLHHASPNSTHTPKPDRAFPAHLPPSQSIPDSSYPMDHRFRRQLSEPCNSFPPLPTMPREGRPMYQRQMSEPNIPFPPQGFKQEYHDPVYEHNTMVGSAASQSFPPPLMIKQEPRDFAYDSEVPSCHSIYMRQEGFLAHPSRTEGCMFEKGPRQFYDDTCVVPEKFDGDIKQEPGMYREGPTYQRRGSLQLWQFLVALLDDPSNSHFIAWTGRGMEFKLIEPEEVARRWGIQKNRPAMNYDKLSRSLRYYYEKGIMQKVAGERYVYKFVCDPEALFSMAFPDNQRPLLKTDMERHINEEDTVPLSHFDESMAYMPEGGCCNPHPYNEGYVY
Chain of ELF4 (Q99607 whole entry): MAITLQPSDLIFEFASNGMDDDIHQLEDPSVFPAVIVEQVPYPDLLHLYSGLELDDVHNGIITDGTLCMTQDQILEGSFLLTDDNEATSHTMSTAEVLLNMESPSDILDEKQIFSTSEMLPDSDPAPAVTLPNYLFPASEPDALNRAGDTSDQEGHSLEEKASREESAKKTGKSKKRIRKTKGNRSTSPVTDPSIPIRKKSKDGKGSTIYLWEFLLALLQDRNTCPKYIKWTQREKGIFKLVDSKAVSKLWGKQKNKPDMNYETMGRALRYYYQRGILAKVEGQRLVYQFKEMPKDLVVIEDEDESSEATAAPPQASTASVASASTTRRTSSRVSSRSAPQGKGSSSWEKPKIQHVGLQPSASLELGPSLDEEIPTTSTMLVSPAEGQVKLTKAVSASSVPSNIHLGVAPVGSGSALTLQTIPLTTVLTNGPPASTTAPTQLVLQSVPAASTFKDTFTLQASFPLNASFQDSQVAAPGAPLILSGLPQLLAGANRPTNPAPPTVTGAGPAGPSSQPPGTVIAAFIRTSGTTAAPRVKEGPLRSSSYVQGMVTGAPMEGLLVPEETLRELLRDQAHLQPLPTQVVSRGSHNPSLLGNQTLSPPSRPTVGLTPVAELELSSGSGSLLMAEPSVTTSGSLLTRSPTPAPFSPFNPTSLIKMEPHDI
Chain of ELF1 (P32519 whole entry): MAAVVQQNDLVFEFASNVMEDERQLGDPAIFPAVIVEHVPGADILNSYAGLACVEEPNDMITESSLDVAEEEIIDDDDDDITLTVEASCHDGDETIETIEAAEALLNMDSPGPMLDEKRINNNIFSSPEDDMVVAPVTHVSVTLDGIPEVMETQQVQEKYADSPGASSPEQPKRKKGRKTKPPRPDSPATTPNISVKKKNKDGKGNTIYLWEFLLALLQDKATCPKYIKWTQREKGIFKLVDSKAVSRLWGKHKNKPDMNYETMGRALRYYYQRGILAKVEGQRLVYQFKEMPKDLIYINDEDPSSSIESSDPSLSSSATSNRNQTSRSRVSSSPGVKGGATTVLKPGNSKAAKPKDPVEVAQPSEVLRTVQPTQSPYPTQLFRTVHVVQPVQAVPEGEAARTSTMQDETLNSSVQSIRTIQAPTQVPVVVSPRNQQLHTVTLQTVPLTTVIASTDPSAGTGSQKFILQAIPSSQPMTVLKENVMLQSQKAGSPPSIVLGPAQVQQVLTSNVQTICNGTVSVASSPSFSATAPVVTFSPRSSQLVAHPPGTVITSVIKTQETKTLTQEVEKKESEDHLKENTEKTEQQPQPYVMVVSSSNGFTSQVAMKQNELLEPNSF
Chain of HSF1 (Q00613 whole entry): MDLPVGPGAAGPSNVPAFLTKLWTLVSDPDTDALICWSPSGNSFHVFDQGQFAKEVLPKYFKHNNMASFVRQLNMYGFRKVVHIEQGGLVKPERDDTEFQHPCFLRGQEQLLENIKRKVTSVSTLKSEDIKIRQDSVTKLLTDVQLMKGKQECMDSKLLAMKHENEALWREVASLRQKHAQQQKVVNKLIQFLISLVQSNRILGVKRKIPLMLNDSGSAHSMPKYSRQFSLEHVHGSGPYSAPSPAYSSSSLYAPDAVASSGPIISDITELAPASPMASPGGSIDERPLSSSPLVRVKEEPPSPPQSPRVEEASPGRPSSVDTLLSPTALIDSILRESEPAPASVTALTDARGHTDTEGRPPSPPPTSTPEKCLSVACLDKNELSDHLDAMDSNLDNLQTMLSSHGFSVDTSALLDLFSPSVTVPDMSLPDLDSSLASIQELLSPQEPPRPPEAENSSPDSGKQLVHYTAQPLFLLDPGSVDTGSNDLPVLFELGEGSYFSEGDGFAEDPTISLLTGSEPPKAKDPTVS
Chain of CRX (O43186 whole entry): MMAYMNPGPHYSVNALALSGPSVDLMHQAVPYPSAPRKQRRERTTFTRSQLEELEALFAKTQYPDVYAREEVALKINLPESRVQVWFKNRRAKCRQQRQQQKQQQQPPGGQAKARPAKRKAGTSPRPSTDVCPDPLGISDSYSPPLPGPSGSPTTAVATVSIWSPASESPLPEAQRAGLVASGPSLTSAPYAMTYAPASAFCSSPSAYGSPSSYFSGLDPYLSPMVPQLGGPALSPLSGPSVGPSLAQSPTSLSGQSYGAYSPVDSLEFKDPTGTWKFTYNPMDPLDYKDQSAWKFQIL

AAAACA
binding signal (FLI1): 1.35 fold enrichment (6-mer frequency, TF over GST control)
binding signal (ELK1): 1.22 fold enrichment (6-mer frequency, TF over GST control)
binding signal (GABPA): 1.35 fold enrichment (6-mer frequency, TF over GST control)
binding signal (ERG): 1.34 fold enrichment (6-mer frequency, TF over GST control)
binding signal (ELF1): 1.31 fold enrichment (6-mer frequency, TF over GST control)
binding signal (EHF): 1.31 fold enrichment (6-mer frequency, TF over GST control)
binding signal (SPI1): 1.36 fold enrichment (6-mer frequency, TF over GST control)
binding signal (SPIB): 1.24 fold enrichment (6-mer frequency, TF over GST control)
binding signal (ELK3): 1.28 fold enrichment (6-mer frequency, TF over GST control)
binding signal (FEV): 1.34 fold enrichment (6-mer frequency, TF over GST control)
binding signal (ETV5): 1.31 fold enrichment (6-mer frequency, TF over GST control)
binding signal (HSF1): 1.25 fold enrichment (6-mer frequency, TF over GST control)
binding signal (SPIC): 1.42 fold enrichment (6-mer frequency, TF over GST control)
binding signal (ELF4): 1.39 fold enrichment (6-mer frequency, TF over GST control)
binding signal (ELK4): 1.22 fold enrichment (6-mer frequency, TF over GST control)
binding signal (ETV2): 1.34 fold enrichment (6-mer frequency, TF over GST control)
binding signal (ELF3): 1.38 fold enrichment (6-mer frequency, TF over GST control)
binding signal (CRX): 1.13 fold enrichment (6-mer frequency, TF over GST control)
binding signal (ETV1): 1.37 fold enrichment (6-mer frequency, TF over GST control)
